Assay results: ChEMBL document CHEMBL4513216, “Probing the Open Global Health Chemical Diversity Library for Multistage-Active Starting Points for Next-Generation Antimalarials” (ACS Infect Dis, 2020)
The whole screen tested about 69,000 compounds, of which about 8,600 (12%) showed an effect of 50% or more. The full list was thinned out, with strong results kept by preference.

These molecules were tested on Plasmodium berghei (assay: Screen against P. berghei liver stage (PbLuc), transformed with Luciferase, at 10uM). Details: tested at 10 uM.
Format: functional, HepG2

| SMILES | INHIBITION [%] |
| --- | --- |
| Cc1nccn1CCCn1cncc1-c1ccc2c(c1)CC(C)N2C (stereo unspecified) | 62.4 |
| Cc1csc(CNc2nc3c(s2)c(C)nn3C)n1 | 8.03 |
| Cc1cc(C)c2c(N3CCC(C(=O)N4CCCC4)CC3)ncnc2n1 | 42.8 |
| CCC[C@@H]1CN(C(=O)c2cc(-c3cccs3)n(C)n2)C[C@H]1NS(C)(=O)=O | 18.8 |
| Cc1ccc2nc(CNCCCOc3ccccc3)cc(O)c2c1 [UCSF924] | 75.7 |
| CC(C)(C)n1ncc2c1CCCC2NCc1ccc2c(c1)CCO2 (stereo unspecified) | 61 |
| Cc1cc(Cl)ccc1NCC(=O)Nc1cc(C(C)(C)C)no1 | 24.7 |
| Cc1cccc(N2CCN(C(=O)c3c(C)nn(C)c3C)CC2)c1C | 54.8 |
| CCc1c(C(=O)N2CCCC(N(C)C)C2)cnn1C(C)(C)C (stereo unspecified) | 5.7 |
| CN(C(=O)Cn1nnnc1C(C)(C)C)c1ccccc1 | 50.8 |
| c1cc(CN2CCCC2c2noc(C3CC3)n2)on1 (stereo unspecified) | 37.4 |
| c1ccc(OCCSC2=NCCN2)cc1 | 35 |
| COCCCNC(=O)CN(C)C1CCCN(c2cccnn2)C1 (stereo unspecified) | -14.7 |
| CN(C)C(=O)N1CCN(C(=O)c2ccn3cncc3c2)CC1 | 15.1 |
| CC(C)[C@H]1CN(Cc2ccccc2C#N)C[C@@H]1NC(=O)C1CCOCC1 | 45.9 |
| CC1=C(C#N)C(=O)NC(=O)/C1=C\c1c(C)[nH]n(-c2ccc(C)cc2)c1=O | 47.1 |
| OCCCN1CCOC(c2ccc(F)cc2)C1 (stereo unspecified) | 30.2 |
| CC(C)c1nnc2n1CCN(C(=O)c1ccc(N(C)C)nn1)C2 | 4.71 |
| CCC(=O)c1ccc(Br)cc1NN1c2cc(Br)ccc2C(=O)C1(C)OC (stereo unspecified) | 70.6 |
| CCN(CC)C(=O)c1cc(C2CCCN2C)ccn1 (stereo unspecified) | 47.2 |
| CC(C(=O)NCc1ccc(N2CCCC2)nc1)n1cncn1 (stereo unspecified) | 21.6 |
| CC(C)[C@H]1CN(Cc2nccn2C)C[C@@H]1NC(=O)COCC(N)=O | 44.9 |
| Cc1cnn(C2CCCN(C(=O)c3cccc(-n4cnnn4)c3)C2)c1 (stereo unspecified) | 14.75 |

| SMILES | INHIBITION [%] |
| --- | --- |
| CN1Cc2ccccc2CC2(CCN(Cc3nccn3C)CC2)C1=O | 34.5 |
| CC1(NC(=O)CNC(=O)C(C)(C)C)CCc2ccccc2C1 (stereo unspecified) | -2.43 |
| O=c1[nH]c2c(c(=O)n1C1CCCCC1)CCC2NCc1ccccc1 (stereo unspecified) | 52.1 |
| Cc1nc(-c2cccc(N3CCC(N[C@@H]4CCOC4)CC3)c2)cs1 | 44.1 |
| COCCCN1CCCC(c2nccn2CC2CCC2)C1 (stereo unspecified) | 42.8 |
| Cc1nc2ccc(C(=O)N(CCC#N)CCC#N)cc2nc1C | -37.4 |
| O=S(=O)(NCC1CCN(CCN2CCOCC2)C1)c1ccccc1F (stereo unspecified) | 47.1 |
| Cc1cc(C)n(CC2CCCN2C(=O)c2ccc3c(c2)OCCO3)n1 (stereo unspecified) | 15.2 |
| CS(=O)(=O)N[C@@H]1CN(Cc2ccc3ccccc3c2)C[C@H]1O | -6.88 |
| O=C(NCCCc1nc(=O)[nH][nH]1)Nc1ccc(Cl)cc1 | 23.9 |
| Cc1cnn(Cc2cc(F)ccc2F)c1NC(=O)C1COCCO1 (stereo unspecified) | 2.01 |
| COc1ccc(NC(=O)c2cnc(C3CCN(C(C)=O)C3)nc2C)cc1 (stereo unspecified) | 25.55 |
| CCNc1ncc(C(=O)N[C@@H](C)[C@H](O)c2ccccc2)cn1 | 71.2 |
| Cc1nccn1CCN(C)c1nc(-c2cccnc2)nc2c1CCNC2 | -1.25 |
| CCOc1ccccc1OC1CCN(C(=O)c2c[nH]nn2)CC1 | 33.8 |
| CC(C)c1nnc(NC(=O)NCc2cccnc2NCCN(C)C)s1 | 25.7 |
| CN(C)[C@@H]1CCN(c2ncccn2)[C@H]1Cc1cccnc1 | -31.4 |
| Cn1cc(CN2C[C@@H]3COC[C@]3(C(=O)NCc3cccs3)C2)cn1 | 28.3 |
| c1cncc(-c2nc(C3CC3)ncc2-c2ccnc(N3CCCC3)n2)c1 | 51.5 |
| COc1ccc(-n2nc(C3CC3)nc2CCn2cnnn2)cc1 | 52.5 |
| O=C(CN1CCOC(Cn2cccn2)C1)NCc1ccccn1 (stereo unspecified) | 11.2 |
| Cc1nc(N2CCOCC2)nc2c1COCC21CCN(CC2CC2)C1 (stereo unspecified) | 36.9 |
| CC(=O)NCC(=O)N1CCOC2(CCCN(c3ccc(C)nn3)C2)C1 (stereo unspecified) | 8.74 |

| SMILES | INHIBITION [%] |
| --- | --- |
| Cc1ccc2nc(CN3CCC(O)(Cn4ccnc4)CC3)cc(O)c2c1 | 43.4 |
| Cc1ccc(CNC(=O)CN2C=Nc3ccccc3S2(=O)=O)s1 | 22.3 |
| CCCc1ccc(OCCNCc2ccco2)c(OC)c1 | 1.71 |
| CNC(=O)c1cc(NC(=O)Nc2cnn(CC(C)C)c2)ccc1F | 1.56 |
| Fc1cnc(N2CC[C@@H]3O[C@@H](COCc4ccccn4)CC[C@@H]32)nc1 | 18.5 |
| CCN(CC)[C@H]1C[C@@H](Cc2cc(CO)on2)C1(C)C | 17.4 |
| Cc1cccc(N2N=C(C(=O)NC(C)Cc3ccco3)CCC2=O)c1 (stereo unspecified) | 32 |
| CCN1CCC2(CC1)CC(NCc1cccc(C)n1)c1ccccc1O2 (stereo unspecified) | -4.88 |
| O=C(c1cccnc1O)N1CCOC(Cc2cccc(C(F)(F)F)c2)C1 (stereo unspecified) | 31.7 |
| CCNC(=O)[C@@H]1C[C@@H](N)CN1C(=O)C1(c2ccc(OC)cc2)CCCC1 | 9.55 |
| O=C1C(NS(=O)(=O)c2ccc(F)c(F)c2)CCN1Cc1ccccc1 (stereo unspecified) | 21.5 |
| CN(C)S(=O)(=O)c1ccc(CN2CCCC2c2cccs2)o1 (stereo unspecified) | 22.3 |
| CS(=O)(=O)N1CC[C@]2(O)CCN(c3ccnc(N)n3)C[C@@H]2C1 | 20.8 |
| CCCn1cc(C(=O)NC2CCN(CC(=O)NC3CC3)CC2)c(C)n1 | 39.4 |
| CCc1nnsc1C(=O)N1CCCC(c2nc3ccccc3[nH]2)C1 (stereo unspecified) | 26.9 |
| CCc1ccc(C(=O)O)cc1S(=O)(=O)Nc1ccc(=O)n(C)c1 | 9.16 |
| CN(Cc1cc2n(n1)CCN(C(=O)c1cccnc1)C2)Cc1nccs1 | -10.6 |
| COc1ccc(C(=O)Nc2cccc(C(N)=O)c2)c(OC)n1 | -26.1 |
| COC(=O)COn1c(SC)nc2ccccc2c1=O | 48 |
| O=C(CNc1cc(-c2ccccc2)nc2ccnn12)NC1CC1 | -35 |
| CCN1CC(=O)NCC12CCN(C(=O)c1ccco1)C2 (stereo unspecified) | 1.34 |
| Cc1nn(C)c2ncc(CN3CCN(c4ncccn4)CC3)cc12 | 7.3 |
| CC(C)(CN1CCC2(CCCNC2)C1)N1CCOCC1 (stereo unspecified) | -41.8 |

| SMILES | INHIBITION [%] |
| --- | --- |
| CC/N=c1\nc(NCC)nc2n1C(O)(Nc1cccc(Cl)c1Cl)CS2 (stereo unspecified) | 28.6 |
| COCC(=O)N1CCC2(COCc3cnc(-c4ccccc4)nc32)C1 (stereo unspecified) | -22.4 |
| CCOc1ccc(Br)cc1S(=O)(=O)N(CC)Cc1ccc(N(C)C)cc1 | 61.5 |
| Cc1ccc(CNCc2ccc(N3CCC(CO)CC3)nc2)c(C)c1 | 58.7 |
| c1cnn(CCCO[C@@H]2CC[C@H]3[C@H]2OCCN3CC2CC2)c1 | 53 |
| Cc1nnc(NC(=O)CN2CCCC(c3ccn[nH]3)C2)s1 (stereo unspecified) | 47.1 |
| CCCNC(=O)CCC(=O)N1CCC(c2noc3cc(F)ccc23)CC1 | 21.8 |
| COCCN1CCC1c1cc(NC2CCCC2)nc(C)n1 (stereo unspecified) | 4.41 |
| CSc1ccc(CNC(c2ccccc2F)c2nccn2C)cc1 (stereo unspecified) | -27.24 |
| O=C(CN1CCC(Nc2ncccn2)CC1)Nc1ccccc1 | 66.1 |
| CC(C)(C)CCNc1nccc(-c2c[nH][nH]c2=O)n1 | 57.5 |
| Cc1cnn(CCNCC(O)c2ccc(F)c(F)c2)c1 (stereo unspecified) | 7.21 |
| O=c1c2cc3c(cc2nnn1Cc1ccccc1Cl)OCCO3 | 57.3 |
| CC(Oc1ccc2c(c1)OCO2)C(=O)N1CCC(N2CCCC2)CC1 (stereo unspecified) | -5.22 |
| N#Cc1cccnc1N[C@@H]1c2ccccc2C[C@@H]1O | 22.9 |
| CCCc1nc(CN(CC)Cc2ccc(O)c(C(=O)O)c2)no1 | 14.3 |
| OCCNc1nccc(-c2c[nH]nc2-c2cccnc2)n1 | 15.9 |
| COC(=O)[C@H](C)NC(=O)CSCc1nc2sc(C(C)C)cc2c(=O)[nH]1 | 28.7 |
| Cc1csc(CN2CCC(C(=O)O)(n3ccc(-c4ccco4)n3)CC2)n1 | 51.3 |
| CC(C)NC(=O)N1CCC2(C1)CN(c1ccsc1)C(=O)CN2C (stereo unspecified) | 27.9 |
| O=S(=O)(N1CCCCCC1)N1CCCN(CC2CCCO2)CC1 (stereo unspecified) | 9.57 |
| N#Cc1ccc(OC2CCN(C(=O)Cc3cccs3)CC2)nc1 | 65.7 |
| Cc1ccc(CNCC2Cn3nnc(-c4cccc(F)c4)c3CO2)o1 (stereo unspecified) | 18.2 |

| SMILES | INHIBITION [%] |
| --- | --- |
| CN(C)C(=O)COC[C@@H]1CC[C@H]2[C@H](CCN2c2ccccn2)O1 | 11.4 |
| Cc1ccc(OCC(=O)N2C[C@@H]3CN(C)CCO[C@@H]3C2)cc1 | 37.9 |
| COc1ccc(-c2nc(CCNC(=O)NC3CCC(O)CC3)co2)cc1 (stereo unspecified) | 50.6 |
| COC(=O)c1sc(C(F)(F)F)cc1OC | 43.2 |
| CN(C)C(=O)[C@H]1CCS(=O)(=O)[C@@H]2CN(c3ncccn3)C[C@H]12 | 61.1 |
| Cc1cc(=O)[nH]c(=O)n1COCCOCc1ccccc1 | 8.41 |
| CCCC(C)Sc1nnnn1C1CCOCC1 (stereo unspecified) | 15 |
| Cc1ccc(CC(=O)N2CCC(Nc3ccc(C)nn3)CC2)cn1 | 1.78 |
| CCCn1ncc(-c2ccnc(NC3CCSC3)n2)c1C (stereo unspecified) | 49.9 |
| c1cc(CN2CCOCC3(CCNCC3)C2)ccn1 | 63.7 |
| CC(NC(=O)Nc1nccs1)c1cccnc1 (stereo unspecified) | 54.8 |
| Cc1nnc2n1CCN(C(=O)c1cc(Br)c(Cl)[nH]1)C2 | 18.85 |
| O=C(c1sccc1C1CC1)N1CCN(c2ncccn2)CC1 | 49.1 |
| CCC(O)CN1CCN(C(=O)c2cnn(-c3ccccc3F)c2)CC1 (stereo unspecified) | -1.37 |
| O=C(Cc1ccc2c(c1)OCO2)N1CCCN(c2ccccc2)CC1 | 11.8 |
| COc1ccc(OC)c(C(O)CN2CCN(c3cccc(C)c3)CC2)c1 (stereo unspecified) | 34.5 |
| O=C(Nc1ccc2c(c1)OCCO2)N1CCCC1c1ccco1 (stereo unspecified) | -0.87 |
| O=C1N(CCO)CCCC12CCN(Cc1noc(C3CCCC3)n1)C2 (stereo unspecified) | 22.7 |
| COc1c(CNC2CCN(c3ccccn3)CC2)c(C(C)C)nn1C | 40.2 |
